The structures appear in SMILES notation.

For assay [1], the target named is MAP/microtubule affinity-regulating kinase 3 (Homo sapiens) (UniProt P27448). Conditions: at 1 µM.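 Note: reported values are averaged percent inhibition of MARK3.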
Assay [2] deals with T1, MAP/microtubule affinity-regulating kinase 4 (Homo sapiens) (UniProt Q96L34).
T1 sequence (whole entry): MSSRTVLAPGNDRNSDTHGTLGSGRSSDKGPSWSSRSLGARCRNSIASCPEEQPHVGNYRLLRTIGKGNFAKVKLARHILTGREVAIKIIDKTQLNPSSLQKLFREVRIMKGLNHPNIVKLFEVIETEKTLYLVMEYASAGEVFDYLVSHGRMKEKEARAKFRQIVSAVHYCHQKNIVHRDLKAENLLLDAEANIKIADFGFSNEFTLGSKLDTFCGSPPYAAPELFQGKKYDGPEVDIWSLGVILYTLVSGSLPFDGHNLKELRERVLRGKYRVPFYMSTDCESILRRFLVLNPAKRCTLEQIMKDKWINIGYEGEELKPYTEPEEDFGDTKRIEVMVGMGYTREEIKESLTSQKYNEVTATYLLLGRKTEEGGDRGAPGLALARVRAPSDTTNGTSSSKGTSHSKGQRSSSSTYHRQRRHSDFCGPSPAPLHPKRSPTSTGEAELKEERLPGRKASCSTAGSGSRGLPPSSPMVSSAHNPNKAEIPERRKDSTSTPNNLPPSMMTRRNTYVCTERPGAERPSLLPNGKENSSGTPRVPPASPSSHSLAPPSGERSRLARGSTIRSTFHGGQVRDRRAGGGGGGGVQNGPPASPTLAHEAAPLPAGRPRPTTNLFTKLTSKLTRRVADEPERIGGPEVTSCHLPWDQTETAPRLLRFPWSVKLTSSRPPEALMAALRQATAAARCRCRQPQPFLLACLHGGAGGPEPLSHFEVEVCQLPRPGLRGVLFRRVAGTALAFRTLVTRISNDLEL
Conditions: at 0.1 µM.

The target of assay [3] is T1, MAP/microtubule affinity-regulating kinase 4 (Homo sapiens). Conditions: at 1 µM.
In assay [4] the target is Maternal embryonic leucine zipper kinase (Homo sapiens) (UniProt Q14680). The conditions noted are these: at 0.1 µM.
The target is the same in assay [5]. Conditions: at 1 µM.
In assay [6] the target is MAP kinase-interacting serine/threonine-protein kinase 1 (Homo sapiens) (UniProt Q9BUB5). Conditions: at 0.1 µM.
Assay [7] shares this target. Conditions: at 1 µM.
The target of assay [8] is MAP kinase-interacting serine/threonine-protein kinase 2 (Homo sapiens) (UniProt Q9HBH9). Conditions: at 0.1 µM.
Assay [9] shares this target. The conditions noted are these: at 1 µM.
Assay [10] addresses Serine/threonine-protein kinase MARK2 (Homo sapiens) (UniProt Q7KZI7). Conditions: at 0.1 µM.

Sequence of Serine/threonine-protein kinase MARK2 (Homo sapiens) (Q7KZI7 whole entry): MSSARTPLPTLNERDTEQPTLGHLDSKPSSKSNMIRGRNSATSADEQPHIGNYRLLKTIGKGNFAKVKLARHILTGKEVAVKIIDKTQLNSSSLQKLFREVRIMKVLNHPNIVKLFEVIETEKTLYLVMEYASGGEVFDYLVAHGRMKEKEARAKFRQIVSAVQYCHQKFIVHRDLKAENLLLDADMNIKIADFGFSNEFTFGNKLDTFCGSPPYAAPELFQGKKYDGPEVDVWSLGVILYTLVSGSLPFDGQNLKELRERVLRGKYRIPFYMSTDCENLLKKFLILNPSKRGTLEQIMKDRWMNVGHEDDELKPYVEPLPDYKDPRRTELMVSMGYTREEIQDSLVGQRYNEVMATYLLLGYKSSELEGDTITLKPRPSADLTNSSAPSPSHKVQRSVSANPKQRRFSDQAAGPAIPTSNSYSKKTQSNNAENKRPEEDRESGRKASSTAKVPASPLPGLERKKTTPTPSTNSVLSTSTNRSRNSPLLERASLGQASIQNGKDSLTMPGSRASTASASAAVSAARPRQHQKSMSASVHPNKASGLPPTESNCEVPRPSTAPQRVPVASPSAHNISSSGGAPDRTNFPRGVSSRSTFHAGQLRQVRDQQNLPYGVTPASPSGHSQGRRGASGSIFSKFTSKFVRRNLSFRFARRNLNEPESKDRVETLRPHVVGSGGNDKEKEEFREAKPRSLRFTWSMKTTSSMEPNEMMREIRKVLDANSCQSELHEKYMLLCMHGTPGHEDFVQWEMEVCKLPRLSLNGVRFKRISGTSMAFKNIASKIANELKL
Sequence of MAP kinase-interacting serine/threonine-protein kinase 1 (Homo sapiens) (Q9BUB5 whole entry, looked up): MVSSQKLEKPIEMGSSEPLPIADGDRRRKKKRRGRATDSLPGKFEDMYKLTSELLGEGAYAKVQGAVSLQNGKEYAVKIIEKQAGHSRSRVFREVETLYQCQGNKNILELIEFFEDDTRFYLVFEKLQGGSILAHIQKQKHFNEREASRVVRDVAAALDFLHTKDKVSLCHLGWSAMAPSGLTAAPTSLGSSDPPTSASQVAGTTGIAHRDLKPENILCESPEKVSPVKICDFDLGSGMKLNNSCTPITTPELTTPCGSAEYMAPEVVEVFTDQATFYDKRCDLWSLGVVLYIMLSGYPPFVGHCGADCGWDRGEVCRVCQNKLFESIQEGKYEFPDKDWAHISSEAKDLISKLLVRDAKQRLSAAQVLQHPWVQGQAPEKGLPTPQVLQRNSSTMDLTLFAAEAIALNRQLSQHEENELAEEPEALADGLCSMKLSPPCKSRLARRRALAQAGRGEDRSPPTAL
Sequence of MAP kinase-interacting serine/threonine-protein kinase 2 (Homo sapiens) (Q9HBH9 whole entry, looked up): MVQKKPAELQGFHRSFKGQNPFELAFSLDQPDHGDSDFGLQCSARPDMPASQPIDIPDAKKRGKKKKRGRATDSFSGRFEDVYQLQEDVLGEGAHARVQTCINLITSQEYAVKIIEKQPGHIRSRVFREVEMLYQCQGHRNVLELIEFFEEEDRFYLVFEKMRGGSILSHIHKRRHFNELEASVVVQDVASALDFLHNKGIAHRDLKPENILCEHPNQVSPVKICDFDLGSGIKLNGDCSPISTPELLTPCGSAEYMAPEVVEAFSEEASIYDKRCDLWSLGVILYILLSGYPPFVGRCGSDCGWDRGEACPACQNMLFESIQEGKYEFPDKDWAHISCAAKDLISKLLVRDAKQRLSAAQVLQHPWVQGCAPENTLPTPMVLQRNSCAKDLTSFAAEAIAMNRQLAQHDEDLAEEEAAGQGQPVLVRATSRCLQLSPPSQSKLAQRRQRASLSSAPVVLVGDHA
Sequence of Maternal embryonic leucine zipper kinase (Homo sapiens) (Q14680 whole entry, looked up): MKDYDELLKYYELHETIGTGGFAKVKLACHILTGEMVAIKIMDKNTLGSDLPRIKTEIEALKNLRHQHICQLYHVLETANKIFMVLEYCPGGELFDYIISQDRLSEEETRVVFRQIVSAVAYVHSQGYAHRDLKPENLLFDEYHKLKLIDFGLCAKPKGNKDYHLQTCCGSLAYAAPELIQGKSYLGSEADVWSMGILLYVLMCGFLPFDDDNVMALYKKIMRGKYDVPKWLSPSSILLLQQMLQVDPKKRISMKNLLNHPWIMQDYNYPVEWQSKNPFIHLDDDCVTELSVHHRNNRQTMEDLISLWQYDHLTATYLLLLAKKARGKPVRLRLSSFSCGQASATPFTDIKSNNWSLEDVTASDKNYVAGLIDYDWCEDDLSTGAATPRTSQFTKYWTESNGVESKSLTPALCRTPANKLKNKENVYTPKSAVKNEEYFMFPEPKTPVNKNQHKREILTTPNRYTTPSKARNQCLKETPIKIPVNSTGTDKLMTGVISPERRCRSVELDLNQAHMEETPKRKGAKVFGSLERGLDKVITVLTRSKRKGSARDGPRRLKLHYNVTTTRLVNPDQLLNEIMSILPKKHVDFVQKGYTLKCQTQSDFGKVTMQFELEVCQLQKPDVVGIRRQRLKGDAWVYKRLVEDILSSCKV
Sequence of MAP/microtubule affinity-regulating kinase 3 (Homo sapiens) (P27448 whole entry, looked up): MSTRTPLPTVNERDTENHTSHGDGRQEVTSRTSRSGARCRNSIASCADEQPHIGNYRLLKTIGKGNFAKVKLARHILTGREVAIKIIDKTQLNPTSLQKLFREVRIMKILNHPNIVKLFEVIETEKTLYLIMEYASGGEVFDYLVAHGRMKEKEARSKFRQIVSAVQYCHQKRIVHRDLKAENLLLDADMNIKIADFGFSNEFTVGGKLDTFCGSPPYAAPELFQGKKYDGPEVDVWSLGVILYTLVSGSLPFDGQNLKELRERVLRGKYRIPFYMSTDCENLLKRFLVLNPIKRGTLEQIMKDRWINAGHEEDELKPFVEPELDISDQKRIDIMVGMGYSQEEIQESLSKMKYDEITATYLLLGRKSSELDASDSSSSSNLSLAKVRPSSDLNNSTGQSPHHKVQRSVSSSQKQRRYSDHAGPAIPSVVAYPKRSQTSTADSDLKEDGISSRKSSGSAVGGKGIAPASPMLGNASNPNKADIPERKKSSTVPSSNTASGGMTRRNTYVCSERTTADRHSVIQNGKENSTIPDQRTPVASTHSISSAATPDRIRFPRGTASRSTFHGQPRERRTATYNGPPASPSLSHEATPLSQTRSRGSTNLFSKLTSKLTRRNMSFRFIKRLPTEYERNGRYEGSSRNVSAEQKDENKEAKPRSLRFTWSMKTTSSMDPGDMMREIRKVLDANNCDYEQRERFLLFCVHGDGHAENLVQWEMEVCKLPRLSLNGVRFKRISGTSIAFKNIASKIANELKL

Take `COc1cc2ncn(-c3cc(OCc4ccccc4Cl)c(C(N)=O)s3)c2cc1OC`: the inhibition (usually the relative decrease from the control value, in per cent) came out at 9.99% in assay [1]; 1.66% in assay [2]; 9.04% in assay [3]; 2.05% in [4]; 8.87% in assay [5]; 0.61% in [6]. Besides, the inhibition in assay [7] was determined as 7.42%; in assay [8], 1.58%; in assay [9], 7.9%; in assay [10], 0.69%.
With `CS(=O)(=O)Nc1ccc(N/C=C2\C(=O)Nc3ccccc32)cc1`, the inhibition is 16.1% in [1]; 3.29% in assay [2]; 18.9% in [3]; -1.64% in assay [4]; 20.9% in assay [5]; -0.49% in [6]. In addition, the inhibition in assay [7] is -0.33%; in [8] it was 0.01%; in assay [9], 5.59%; in assay [10], 2.67%.
For `COc1ccc(-c2nn3ncccc3c2-c2ccnc(Nc3ccc(Cl)c(C(F)(F)F)c3)n2)cc1`, the inhibition in [1] is 6.57%; in [2] it was 0.48%; in assay [3] it was 0.08%; in [4], 0.2%; in [5], 4.8%; in [6] it was -1.04%. In addition, the inhibition is 5.69% in assay [7], 1.9% in assay [8], 2.43% in [9] and -0.27% in assay [10].
Consider `N#Cc1c(NC(=O)c2cccc3ccccc23)sc2c1CCCC2`, for which the inhibition is 0.94% in assay [1]; 2.49% in assay [2]; 1.96% in assay [3]; 4.2% in [4]; 7.39% in [5]; 1.49% in assay [6]. In addition, the inhibition turned out to be 4.73% in assay [7], 1.09% in assay [8], 1.55% in assay [9] and 0.64% in assay [10].
For `COc1cc(C=NNc2ncnc3c2cnn3-c2ccccc2)ccc1O`, the inhibition was found to be 18.2% in [1]; 1.61% in assay [2]; 11.3% in assay [3]; 6.74% in assay [4]; 43.8% in [5]; 12.1% in assay [6]. For the same molecule, the inhibition in assay [7] was 49.9%; in assay [8] it was 13.7%; in assay [9] it was 52%; in assay [10], -0.32%.
As to `CC(C)=Cc1cccc2c1/C(=N/Nc1ccc(S(N)(=O)=O)cc1)C(=O)N2`, the inhibition was 20.6% in assay [1]; 1.89% in [2]; 20% in [3]; 0.98% in assay [4]; 25.6% in [5]; 0.23% in [6]. Moreover, the inhibition in assay [7] was found to be 7.18%; in assay [8] it was 1.9%; in assay [9] it was 4.65%; in [10], 1.87%.
Turning to `Cc1ccc(NC(=O)c2ccnc(N3CCCC3)c2)cc1-c1ccc(C(=O)NCC2CC2)cc1`, the inhibition in assay [1] was found to be 0.65%; in [2], 4.16%; in assay [3], 5.97%; in assay [4] it was 4.85%; in assay [5], 7.99%; in assay [6], 1.78%. For the same molecule, the inhibition in assay [7] is 6.57%; in [8], -0.01%; in [9], 1.11%; in assay [10], 0.13%.
On to `O=C1NC(=O)C(c2ccc(Cl)cc2)=C1Nc1ccc(Cl)c(C(=O)O)c1`, for which the inhibition in [1] is 1.91%; in [2] it was -0.05%; in assay [3] it was 1.71%; in [4] it was -3.46%; in assay [5], 1.25%; in [6], -0.24%. Further, the inhibition is -0.57% in assay [7], -0.57% in [8], 0.11% in [9] and -0.46% in assay [10].
For `Nc1nc(-c2ccc3c(c2)C(=Cc2cc(Br)c(O)c(Br)c2)C(=O)N3)cs1`, the inhibition in assay [1] was -2.49%; in assay [2], 0.78%; in [3], 1.73%; in [4], 0.07%; in assay [5], 5.36%; in assay [6], -1.04%. Besides, the inhibition in [7] amounted to 7.91%; in assay [8], 0.49%; in assay [9] it was 10.6%; in assay [10], 0%.
`CS(=O)(=O)CCNCc1ccc(-c2ccc3ncnc(Nc4ccc(OCc5cccc(F)c5)c(C(F)(F)F)c4)c3c2)o1`: the inhibition in assay [1] was -2.72%; in [2] it was 1.59%; in assay [3] it was -0.39%; in [4] it was 4.21%; in [5], 3.14%; in [6] it was 3.81%. The inhibition in assay [7] is 9.5%; in [8], 3.07%; in [9], 10.4%; in assay [10], 2.7%.
For `CN(C)c1cc2c(Nc3ccc4nc(Cc5ccccc5)[nH]c4c3)ncnc2cn1`, the inhibition was found to be 5% in [1]; 2.82% in assay [2]; 3% in assay [3]; 6.98% in assay [4]; 11.4% in assay [5]; 3.69% in assay [6]. Also, the inhibition in assay [7] amounted to 8.7%; in assay [8], 0.92%; in [9] it was 4.05%; in assay [10] it was 0.6%.
With `COc1ccc(-c2coc3ncnc(N)c23)cc1`, the inhibition is -0.28% in [1]; 3.62% in [2]; 2.28% in [3]; 4.21% in [4]; 5.33% in assay [5]; 2.45% in assay [6]. In addition, the inhibition in assay [7] is 4.3%; in assay [8] it was 0.67%; in assay [9], 0.83%; in [10] it was 0.91%.
Consider `Nc1ncnc2occ(-c3ccc(NC(=O)Nc4cccc(C(F)(F)F)c4)cc3)c12`, for which the inhibition in assay [1] came out at 5.23%; in assay [2], 2.8%; in assay [3] it was 4.23%; in [4], 3.16%; in assay [6], 11.2%; in assay [7], 38.7%. The inhibition came out at 9.53% in assay [8], 53.9% in assay [9] and 1.27% in assay [10].
As for `Nc1ncnc2occ(-c3ccc(NC(=O)Nc4cc(C(F)(F)F)cc(C(F)(F)F)c4)cc3)c12`, the inhibition worked out at 2.35% in [1]; 1.32% in [2]; 1.47% in [3]; 0.21% in assay [4]; 3.24% in assay [6]; 12.2% in [7]. Besides, the inhibition was 0.38% in assay [8], 7.49% in [9] and -1.98% in assay [10].
On to `Nc1nc(-c2ccccn2)c(-c2ccc3ncccc3n2)s1`, for which the inhibition in [1] worked out at 8.13%; in [2], 0.3%; in assay [3] it was 2.26%; in [4], 3.67%; in assay [5], 7.64%; in assay [6], 2.16%. Also, the inhibition in assay [7] is 5.61%; in assay [8], 1%; in [9], 5.53%; in [10], -3.64%.
Turning to `CCn1c(-c2nonc2N)nc2cncc(C(=O)N3CCNCC3)c21`, the inhibition in assay [1] worked out at 7.99%; in [2], 2.3%; in assay [3] it was 1.48%; in [4], 6.1%; in assay [5], 9.51%; in [6], 2.42%. Moreover, the inhibition worked out at 2.99% in [7], 1.78% in assay [8], 0.78% in assay [9] and 2.18% in [10].
In the case of `CNC(=O)c1cncc(/C=C/c2c(Cl)cccc2Cl)c1`, the inhibition was found to be 3.1% in assay [1]; 1.49% in assay [2]; 3.08% in assay [3]; 6.04% in assay [4]; 14.7% in assay [5]; 1.63% in [6]. The inhibition in [7] was found to be 6.73%; in assay [8], 3.42%; in assay [9], 16.3%; in assay [10], 1%.

The values are drawn from ChEMBL document CHEMBL1961873, “Compounds: GSK PKIS; Assays: Nanosyn kinase panel” (2012).
